Data published in PubChem BioAssay (Tox21).
Records with an inconclusive call do not appear. Where a call stands in place of a potency, no number is given. Calls of active or inactive are those of the source. Unless noted, calls follow the shape of the dose curve; as a rule, active = well fitted curve in the direction sought with a large enough effect in the repeat runs; inconclusive = weak or mixed curves; inactive = no such curve, though single readings can be large; an effect the other way counts as inactive or inconclusive.

Key:
[1] = qHTS assay to identify small molecule antagonists of the thyroid receptor (TR) signaling pathway (AID 743065); also: series mostly up to about 70 µM; nearly all actives have a fitted effect of over 55% in size
Summary of the method: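 GH3.TRE-Luc rat pituitary cells (two TREs driving luciferase) were dosed with compound, then stimulated with 1 nM T3 (final) for 23.5 h at 37 C. ONE-Glo luminescence was the read-out, with CellTiter-Fluor fluorescence as the cytotoxicity counter-screen.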

[2] = tested on: thyroid hormone receptor (rat, GH3 cells); experiment: qHTS assay to identify small molecule agonists of the thyroid receptor (TR) signaling pathway (AID 743066; calls by dose curve)
[3] = target: Estrogen receptor (Homo sapiens) (UniProt P03372); experiment: qHTS assay to identify small molecule antagonists of the estrogen receptor alpha (ER-alpha) signaling pathway (AID 743069; active = well fitted curve in the direction sought with a large enough effect in the signal ratio in the repeat runs, not every such curve was filed as active; the % refers to the signal ratio)
Sequence of Estrogen receptor (Homo sapiens) (P03372 whole entry, looked up): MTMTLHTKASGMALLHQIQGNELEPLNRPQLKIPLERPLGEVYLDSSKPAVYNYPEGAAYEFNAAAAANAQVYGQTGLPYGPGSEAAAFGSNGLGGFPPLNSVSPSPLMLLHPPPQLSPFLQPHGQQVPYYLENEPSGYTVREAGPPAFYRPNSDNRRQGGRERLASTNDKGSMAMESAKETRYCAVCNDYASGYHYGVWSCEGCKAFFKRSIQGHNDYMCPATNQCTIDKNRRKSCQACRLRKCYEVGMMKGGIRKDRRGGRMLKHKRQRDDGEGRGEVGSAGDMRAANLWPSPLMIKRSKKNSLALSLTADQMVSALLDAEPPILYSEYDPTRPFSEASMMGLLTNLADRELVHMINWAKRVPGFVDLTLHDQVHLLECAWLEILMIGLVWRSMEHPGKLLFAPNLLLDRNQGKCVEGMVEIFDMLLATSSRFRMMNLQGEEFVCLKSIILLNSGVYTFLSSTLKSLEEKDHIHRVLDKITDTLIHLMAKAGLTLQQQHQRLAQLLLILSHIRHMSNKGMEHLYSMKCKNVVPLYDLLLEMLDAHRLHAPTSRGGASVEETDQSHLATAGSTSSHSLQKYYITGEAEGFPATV
Summary of the method: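 Reporter cells (ER-alpha-bla, HEK293 background) are conditioned overnight in stripped-serum medium (2% charcoal-stripped FBS). Compound and 17beta-estradiol exposure runs 18 hr at 37C, 5% CO2.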

[4] = qHTS assay to identify small molecule antagonists of the estrogen receptor alpha (ER-alpha) signaling pathway - cell viability counter screen (AID 743074; calls by dose curve;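 also: HEK293 cells carrying ER-alpha-UAS-bla reporter stimulated with 17beta-estradiol; nearly all actives have a fitted effect of over 45% in size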)
[5] = target: Estrogen receptor (Homo sapiens) (UniProt P03372); experiment: qHTS assay to identify small molecule agonists of the estrogen receptor alpha (ER-alpha) signaling pathway (AID 743075; calls by dose curve;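 also: HEK293 GripTite cells with ER-alpha and UAS-driven beta-lactamase reporter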; also: potency is read from the fitted curve at half-maximal effect)
[6] = qHTS assay to identify small molecule antagonists of the estrogen receptor alpha (ER-alpha) signaling pathway using the BG1 cell line (AID 743080; calls by dose curve;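 also: BG1 cells stimulated with 17beta-estradiol alongside compound; series mostly up to about 70 µM; nearly all actives have a fitted effect of over 25% in size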)
Summary of the method: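 BG1-Luc-4E2 cells (endogenous full-length ER-alpha, 4xERE luciferase) hormone-starved 5 days in charcoal-stripped FBS, plated 4,000/well for 24 h, then compound plus 17beta-estradiol for 21.5 h at 37 C; ONE-Glo luminescence read.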

[7] = qHTS assay to identify small molecule antagonists of the estrogen receptor alpha (ER-alpha) signaling pathway using the BG1 cell line - cell viability counter screen (AID 743081);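 also: compound given together with 17beta-estradiol as the ER stimulus; series mostly up to about 70 µM; nearly all actives have a fitted effect of over 45% in size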
[8] = target: Aromatase (Homo sapiens) (UniProt P11511); experiment: qHTS assay to identify aromatase inhibitors (AID 743083); also: series mostly up to about 70 µM; nearly all actives have a fitted effect of over 55% in size
Sequence of Aromatase (Homo sapiens) (P11511 whole entry, looked up): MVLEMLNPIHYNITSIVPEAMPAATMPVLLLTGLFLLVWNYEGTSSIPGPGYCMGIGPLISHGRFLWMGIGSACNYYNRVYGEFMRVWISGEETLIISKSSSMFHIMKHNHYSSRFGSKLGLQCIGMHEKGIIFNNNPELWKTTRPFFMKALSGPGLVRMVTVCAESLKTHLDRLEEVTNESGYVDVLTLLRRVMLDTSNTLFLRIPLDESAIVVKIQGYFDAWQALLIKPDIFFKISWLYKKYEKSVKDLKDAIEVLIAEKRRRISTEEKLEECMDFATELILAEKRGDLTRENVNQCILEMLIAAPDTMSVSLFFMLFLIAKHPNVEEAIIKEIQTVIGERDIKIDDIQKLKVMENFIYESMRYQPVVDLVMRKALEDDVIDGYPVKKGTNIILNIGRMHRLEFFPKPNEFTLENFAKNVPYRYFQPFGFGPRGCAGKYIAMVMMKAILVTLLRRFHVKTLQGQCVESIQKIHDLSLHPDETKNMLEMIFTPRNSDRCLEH

[9] = qHTS assay to identify aromatase inhibitors - cell viability counter screen (AID 743084);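 also: cells stimulated with testosterone during compound exposure; nearly all actives have a fitted effect of over 55% in size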
[10] = target: Aryl hydrocarbon receptor (Homo sapiens) (UniProt P35869); experiment: qHTS assay to identify small molecule that activate the aryl hydrocarbon receptor (AhR) signaling pathway (AID 743085); also: nearly all actives have a fitted effect of over 15% in size; also: potency is read from the fitted curve at half-maximal effect;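 as to activation: HG2L7.5c1 human HepG2 liver cells with stably integrated DRE-driven firefly reporter; series mostly up to about 70 µM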
Sequence of Aryl hydrocarbon receptor (Homo sapiens) (P35869 whole entry, looked up): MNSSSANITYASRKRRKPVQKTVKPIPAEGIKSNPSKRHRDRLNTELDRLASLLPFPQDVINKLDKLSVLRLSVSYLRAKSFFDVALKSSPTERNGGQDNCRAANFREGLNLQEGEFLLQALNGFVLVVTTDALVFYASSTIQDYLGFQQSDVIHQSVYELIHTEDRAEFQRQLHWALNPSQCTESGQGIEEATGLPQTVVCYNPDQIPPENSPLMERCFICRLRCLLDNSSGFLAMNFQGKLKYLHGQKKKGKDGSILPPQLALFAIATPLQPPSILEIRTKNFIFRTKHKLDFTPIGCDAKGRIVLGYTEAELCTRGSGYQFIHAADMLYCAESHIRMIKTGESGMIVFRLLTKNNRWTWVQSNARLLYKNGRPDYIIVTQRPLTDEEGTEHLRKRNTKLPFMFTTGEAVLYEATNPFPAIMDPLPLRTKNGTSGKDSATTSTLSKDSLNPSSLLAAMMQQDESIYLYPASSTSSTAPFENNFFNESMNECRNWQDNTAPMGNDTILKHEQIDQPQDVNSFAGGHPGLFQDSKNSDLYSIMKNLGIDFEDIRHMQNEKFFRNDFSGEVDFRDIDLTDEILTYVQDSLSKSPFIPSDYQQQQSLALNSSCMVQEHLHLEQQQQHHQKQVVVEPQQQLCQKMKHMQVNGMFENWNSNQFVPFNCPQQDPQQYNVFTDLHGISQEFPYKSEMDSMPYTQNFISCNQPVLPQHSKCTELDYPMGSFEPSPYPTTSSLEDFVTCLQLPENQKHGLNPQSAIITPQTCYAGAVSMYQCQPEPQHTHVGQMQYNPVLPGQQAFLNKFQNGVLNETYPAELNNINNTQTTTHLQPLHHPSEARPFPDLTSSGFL
Summary of the method: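 Stably transfected human liver carcinoma cells (HG2L7.5c1; 20 DRE-firefly luciferase) were incubated 5 h, dosed, and kept 24 h at 37C. Agonism was scored from increased luciferase luminescence.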

[11] = qHTS assay to identify small molecule that activate the aryl hydrocarbon receptor (AhR) signaling pathway - cell viability counter screen (AID 743086);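 also: HepG2 liver cells carrying the AhR DRE luciferase reporter; series mostly up to about 70 µM; nearly all actives have a fitted effect of over 45% in size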
Summary of the method: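 HepG2-AhR-luc (HG2L7.5c1) cells, 4000/well, treated 24 h at 37 C with compound; viability measured as CellTiter-Fluor fluorescence after 30 min in the same wells as the luciferase read.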

[12] = target: Peroxisome proliferator-activated receptor gamma (Homo sapiens) (UniProt P37231); experiment: qHTS assay to identify small molecule agonists of the peroxisome proliferator-activated receptor gamma (PPARg) signaling pathway (AID 743094; active = well fitted activation curve with a large enough effect in the signal ratio in the repeat runs, not every such curve was filed as active; the % refers to the signal ratio)
Sequence of Peroxisome proliferator-activated receptor gamma (Homo sapiens) (P37231 whole entry, looked up): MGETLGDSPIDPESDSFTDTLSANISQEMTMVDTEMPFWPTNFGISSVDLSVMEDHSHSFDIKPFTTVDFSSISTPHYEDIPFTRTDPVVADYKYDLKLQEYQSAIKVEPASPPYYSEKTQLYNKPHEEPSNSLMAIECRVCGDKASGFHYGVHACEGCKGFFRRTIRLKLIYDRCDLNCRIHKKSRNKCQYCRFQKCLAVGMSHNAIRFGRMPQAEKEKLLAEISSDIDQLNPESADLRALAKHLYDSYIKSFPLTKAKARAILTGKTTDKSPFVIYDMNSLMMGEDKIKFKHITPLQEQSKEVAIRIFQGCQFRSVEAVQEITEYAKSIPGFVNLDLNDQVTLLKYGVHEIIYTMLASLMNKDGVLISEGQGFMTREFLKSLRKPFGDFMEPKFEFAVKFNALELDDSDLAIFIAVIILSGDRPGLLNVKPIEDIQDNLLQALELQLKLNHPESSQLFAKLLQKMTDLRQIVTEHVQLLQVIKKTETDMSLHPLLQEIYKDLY
Summary of the method: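 Beta-lactamase FRET fluorescence was the read-out after a 1 h room-temperature substrate step, following 17 h compound treatment at 37C of HEK293H cells expressing a UAS-driven bla reporter responsive to PPARg.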

[13] = target: Peroxisome proliferator-activated receptor gamma (Homo sapiens) (UniProt P37231); experiment: qHTS assay to identify small molecule antagonists of the peroxisome proliferator-activated receptor gamma (PPARg) signaling pathway (AID 743191; calls by dose curve; also: series mostly up to about 63 µM; nearly all actives have a fitted effect of over 30% in size)
Summary of the method: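 GeneBLAzer PPARg UAS-bla HEK293H cells, 5 h post-plating, exposed to compounds 17 h at 37C. LiveBLAzer B/G FRET substrate added for 1 h at room temperature; beta-lactamase reporter read by fluorescence intensity.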

[14] = qHTS assay to identify small molecule antagonists of the peroxisome proliferator-activated receptor gamma (PPARg) signaling pathway - cell viability counter screen (AID 743194); also: nearly all actives have a fitted effect of over 55% in size
Summary of the method: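 Cytotoxicity counter screen in PPARg-bla HEK293H cells, same wells as reporter assay. Compounds plus 50 nM rosiglitazone (final) for 17 h at 37 C, then viability read by CellTiter-Glo luminescence.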

[15] = qHTS assay for small molecule agonists of the antioxidant response element (ARE) signaling pathway (AID 743202; active = well fitted activation curve with a large enough effect in the signal ratio in the repeat runs, not every such curve was filed as active; the % refers to the signal ratio)
Summary of the method: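 Agonist mode reporter screen: HepG2 cells with ARE-controlled beta-lactamase are incubated with test compounds for 16 h at 37 C, and beta-lactamase activity is measured as fluorescence of cleaved B/G FRET substrate.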

[16] = qHTS assay for small molecule agonists of the antioxidant response element (ARE) signaling pathway - cell viability counter screen (AID 743203; calls by dose curve; also: nearly all actives have a fitted effect of over 55% in size)
Summary of the method: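 HepG2 cells carrying ARE-driven beta-lactamase; 2,000 cells/well; 5 hrs plating; compound pinned from DMSO; 16 hrs 37C/5% CO2; CellTiter-Glo added; 30 min RT; luminescence.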

[17] = qHTS assay for small molecule activators of the heat shock response signaling pathway - cell viability counter screen (AID 743209); also: nearly all actives have a fitted effect of over 50% in size
Summary of the method: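 Luminescence from CellTiter-Glo, added after the beta-lactamase FRET read, gave the viability signal. Cells were HSE-bla HeLa treated with DMSO-dissolved compounds for 5 h at 37 C following overnight plating.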

[18] = qHTS assay for small molecule activators of the heat shock response signaling pathway (AID 743210; active = well fitted activation curve with a large enough effect in the signal ratio in the repeat runs, with a control signal flat, not every such curve was filed as active; the % refers to the signal ratio;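 also: HeLa cells with beta-lactamase reporter driven by heat shock elements; series mostly up to about 63 µM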)
Summary of the method: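 Quantitative high-throughput format using an engineered HeLa line in which heat shock response elements drive beta-lactamase; after 5 h with compound, cells received a B/G FRET substrate and fluorescence was read.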

[19] = qHTS assay to identify small molecule agonists of the peroxisome proliferator-activated receptor delta (PPARd) signaling pathway - cell viability counter screen (AID 743211); also: nearly all actives have a fitted effect of over 55% in size
Summary of the method: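 In the same wells used for beta-lactamase reporter measurement, cytotoxicity is scored by CellTiter-Glo. HEK293H PPARd-bla cells receive compound for 17 h at 37C following a 5 h settling period.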

[20] = target: Estrogen receptor (Homo sapiens) (UniProt P03372); experiment: qHTS assay to identify small molecule agonists of the estrogen receptor alpha (ER-alpha) signaling pathway using the BG1 cell line (AID 743079); also: nearly all actives have a fitted effect of over 20% in size; also: potency is read from the fitted curve at half-maximal effect

Structure (SMILES) | Potency [1] | outcome [2] | outcome [3] | outcome [4] | Potency [5] | outcome [6] | Potency [7] | outcome [8] | Potency [9] | Potency [10] | Potency [11] | Potency [12] | outcome [13] | outcome [14] | Potency [15] | outcome [16] | Potency [17] | outcome [18] | outcome [19] | Potency [20]
O=C(O)[C@H](O)c1ccccc1 | inactive | inactive | inactive | inactive | inactive | inactive | inactive | inactive | inactive | inactive | inactive | inactive | inactive | inactive | inactive | inactive | inactive | inactive | inactive | –
CCCCCCCCCCCCCCCCCC#N | inactive | inactive | inactive | inactive | inactive | inactive | – | inactive | inactive | inactive | inactive | inactive | inactive | inactive | inactive | inactive | inactive | – | inactive | inactive
c1ccc(B(c2ccccc2)c2ccccc2)cc1 | inactive | inactive | inactive | inactive | 30.9 µM [activator] (active) | – | inactive | inactive | inactive | 30.6 µM (active) | inactive | inactive | – | – | – | inactive | inactive | inactive | inactive | 34.3 µM (active)
O=C1CCCCO1 | inactive | inactive | inactive | inactive | inactive | inactive | inactive | inactive | inactive | – | inactive | inactive | – | inactive | inactive | – | inactive | inactive | inactive | inactive
CCCCOCCOC(=O)COc1ccc(Cl)cc1Cl | inactive | inactive | inactive | inactive | inactive | inactive | inactive | inactive | inactive | inactive | inactive | inactive | – | inactive | inactive | inactive | inactive | inactive | inactive | –
Cn1nnc2c(C(N)=O)ncn2c1=O | inactive | inactive | inactive | inactive | inactive | inactive | inactive | inactive | inactive | – | – | inactive | – | inactive | inactive | inactive | – | – | inactive | inactive
COC(C)(OC)OC | inactive | inactive | inactive | – | inactive | inactive | inactive | inactive | inactive | inactive | inactive | inactive | inactive | inactive | inactive | inactive | inactive | inactive | inactive | inactive
C[C@H]1[C@@H](c2ccccc2)NC(=O)N1C | inactive | inactive | inactive | inactive | inactive | inactive | inactive | inactive | inactive | – | – | inactive | inactive | inactive | inactive | inactive | inactive | inactive | inactive | inactive
CC1c2ccccc2CN1NC(=O)c1ccc(Cl)c(S(N)(=O)=O)c1 (configuration not stated) | inactive | inactive | inactive | inactive | inactive | inactive | inactive | inactive | – | – | – | inactive | inactive | inactive | inactive | inactive | inactive | inactive | inactive | inactive
[O]=[Mo](=[O])=[O] | inactive | inactive | inactive | inactive | inactive | inactive | inactive | inactive | inactive | – | inactive | – | – | inactive | inactive | inactive | inactive | inactive | – | inactive
C=CCCCC | inactive | inactive | inactive | inactive | inactive | inactive | inactive | inactive | inactive | – | – | inactive | inactive | inactive | – | inactive | inactive | inactive | inactive | –
CC(S)C(C)S (configuration not stated) | inactive | inactive | inactive | inactive | inactive | inactive | inactive | inactive | inactive | – | – | inactive | inactive | inactive | inactive | inactive | inactive | inactive | inactive | inactive
